High-throughput results: PubChem BioAssay, several laboratories
MRP1 act: activators of MRP-1; hit rate 0.61% among 140,000; H69AR cells + doxorubicin, viability rescue, CellTiter-Glo; AID 799; viability increase, % at 10 µM;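 active = viability gain under doxorubicin at or above a set limit, the compound median plus 3 SD, cut at about 4.7% in these data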;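 also: MRP-1 overexpressing cells given doxorubicin 25 µM after compound pretreatment; 18-22 h compound pretreatment then 72 h with doxorubicin before readout; 0% = doxorubicin-only wells and 100% = vehicle-treated cells without doxorubicin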
Phagocytosis inh: inhibitors of macrophage phagocytosis. J774A.1 macrophage IgG-bead phagocytosis, imaging. hit rate 0.07% among 110,000. inhibition, % at 5 µM. AID 1029;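 active = inhibition above the mean of the plate negative controls plus 5 SD, cut at about 13% in these data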;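 also: phagocytic index as fraction of beads internalized from green versus red external bead signal; plate controls were DMSO negative control for no effect and cytochalasin-D positive control for full effect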
MRP resist rev: compounds reversing MRP-mediated drug resistance | H69AR cells + 2 uM doxorubicin, CellTiter-Glo, 72 h | differential viability (reversal), % at 10 µM | hit rate 0.04% among 85,000;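 active = viability drop by adding the cancer drug above about 55%, with treated viability meeting a 40% cutoff, limit read from the data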;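 also: viability without doxorubicin minus viability with 2 µM doxorubicin for each compound; larger differential means the compound sensitizes cells more to doxorubicin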
The depositor's hits bear a star; / = no result given; + = active, no number; [ ] = another dose, or the depositor's remark. Only some compounds are listed: those with a hit (about 0.69% of all), similar ones and a draw of the others.

SMILES | MRP1 act | Phagocytosis inh | MRP resist rev
CCOC(=O)CN(C(=O)CSc1nnc(COc2ccc(OC)cc2)n1C)c1ccccc1 | 5.6* | -4 | -12
CCCCCOC(=O)Nc1ccc(S(=O)(=O)Nc2cccc([N+](=O)[O-])c2)cc1 | 0 | -6 | /
COc1ccc(NC2=NCC(Cc3ccc(Br)cc3)S2)cc1 (centres undefined) | -1 | 0 | /
O=C(Nn1c(C2CCCCC2)nc2ccccc2c1=O)c1ccc([N+](=O)[O-])cc1 | -3 | -4 | /
NC(=O)c1ccc(C(F)(F)F)n(Cc2cccc(Cl)c2)c1=O | -2 | 0 | /
O=C(CC(NC(=O)C(F)(F)F)c1ccccc1)Nc1nnc(CCc2ccccc2)s1 (centres undefined) | 9.3* | -5 | /
CN(CC(=O)NCCc1ccc(Cl)cc1)S(=O)(=O)c1ccc2c(c1)c(=O)n(C)c(=O)n2C | 6.1* | -1 | 4
O=C(Nc1nnc(C(F)(F)F)s1)C1COc2ccccc2O1 (centres undefined) | 5.3* | -2 | -11
CCC1(C)OC(=O)NN(c2ccc(C)cc2)C1(C)O (centres undefined) | -1 | 4 | /
COc1cc(/C=N/NC(=O)c2cc(-c3cccn3C)n[nH]2)cc(OC)c1OC | -2 | -2 | /
CCC(=O)c1ccc(N2CCOCC2)c(F)c1 | 7.7* | / | -5
O=C(COc1cccnc1[N+](=O)[O-])Nc1ccccc1Sc1ccccc1 | 0 | -9 | /
CC(=O)c1c(C)[nH]c(C(=O)Nc2nc(-c3ccc(Cl)cc3)cs2)c1C | 4.8* | / | /
CCN(c1ccccc1)c1ncnc2c1cnn2-c1ccccc1 | 3 | 0 | -1
CCC(=O)/C=C1/Sc2ccc(OC)cc2N1CC | -2 | / | 1
Cc1nc2cc(-c3ccc(Cl)cc3)nn2c(C)c1CCC(=O)NC(C)c1ccc2c(c1)OCCO2 (centres undefined) | 5.5* | / | /
CCOc1ccccc1NS(=O)(=O)c1ccc2c(c1)n(C)c(=O)c(=O)n2C | -1 | 4 | /
Cc1nc(=O)c(-c2ccccc2)c(C)n1-c1ccc(O)cc1 | 5.3* | / | 3
O=C1CC(c2nc3ccccc3[nH]2)CN1c1cccc(C(F)(F)F)c1 (centres undefined) | 7.7* | / | 6
C/C(=N\NC(=O)CCc1c[nH]c2ccccc12)c1cccc([N+](=O)[O-])c1 | 7.9* | -4 | /
Cc1ccc(NC(=O)CSc2nnc(-c3cccs3)n2Cc2ccco2)cc1 | 6.1* | -1 | 13
Cc1ccc(N2C(=N)/C(=C3/Nc4ccccc4S3)C(c3ccccc3)C2=O)cc1 (centres undefined) | -6 | 1 | /
O=C(CCn1cnc2ccccc2c1=O)Nc1nc2c(s1)CCCC2 | -2 | 41*[artifact] | 5
Cc1[nH]n(-c2nc(-c3cccc([N+](=O)[O-])c3)cs2)c(=O)c1C | 2 | -6 | /
O=C1CC(C2CCCO2)C(=O)N1Cc1ccccc1 (centres undefined) | -2 | 69* | -8
SMILES | MRP1 act | Phagocytosis inh | MRP resist rev
COc1ccccc1-n1c(SCC(=O)Nc2cccc3ccccc23)nc(O)cc1=O | 0 | 190* | -11
O=C(Nc1ccn(Cc2c(F)c(F)cc(F)c2F)n1)c1ccc(COc2cc(Cl)ccc2Cl)o1 | 3 | / | /
Cc1c(N=C(N)/N=C(\N)Nc2ccc(Br)cc2)c(=O)n(-c2ccccc2)n1C | -2 | / | /
COC(=O)c1c(NC(=O)c2c(-c3ccccc3Cl)noc2C)sc2c1CCC2 | -1 | 0 | 11
COc1ccc(-c2nn(-c3ccccc3)cc2/C=N/N2C(=O)CSC2=S)cc1 | 3 | / | -15
O=C(Nc1ccn(Cc2ccccc2F)n1)c1ccc(COc2cc(Cl)ccc2Cl)o1 | 7.0* | / | /
COc1ccc(NC(=O)Cc2coc3cc(C)c(C(C)C)cc23)cc1S(=O)(=O)N1CCOCC1 | 0 | -5 | /
Cc1cc(=S)[nH]c2c(C)cccc12 | -1 | 0 | -4
COc1ccc(N2CCN(Cc3nc(N)nc(Nc4ccc(C)c(Cl)c4)n3)CC2)cc1 | -2 | -1 | -28
NNC(=O)CN1C(c2cccc(Cl)c2)=Nc2ccc(Br)cc2C1c1ccccc1 (centres undefined) | 1 | 0 | /
Cc1ccc(Cn2ccc(NC(=O)c3noc4c3CCCCC4)n2)cc1 | 4.7* | -1 | 0
COc1ccc(/C=C/C(=O)NCc2c(C)nn(C)c2C)cc1COc1ccc(Br)cc1 | 3 | / | /
O=[N+]([O-])c1ccc(C2Oc3ccccc3C3CC(c4ccccc4)=NN32)s1 (centres undefined) | -5 | -2 | /
O=C(CSc1ncn[nH]1)Nc1ccccc1C(=O)O | -2 | 0 | -10
Oc1ccc(Nc2nc(-c3ccc4ccccc4c3)cs2)cc1 | -7 | 0 | -5
CC(C)C(=O)N=C1NC(=O)CS1 | 1 | -3 | /
Cc1nn(Cc2ccccc2)c(C)c1NC(=O)c1noc2c1CCc1ccccc1-2 | 6.5* | 0 | 18
CC(=O)OCC(=O)[C@@]12OC3(CCCC3)O[C@@H]1C[C@H]1[C@@H]3CCC4=CC(=O)C=C[C@]4(C)[C@@]3(F)[C@@H](O)C[C@@]12C | -1 | / | 3
CCOC(=O)CN(C(=O)CSc1nnc(CNc2ccc(F)cc2)n1C)c1ccccc1 | -2 | 2 | 9
CCCCc1c(C)nc2c(OC)cccc2c1SCCC(=O)O | -2 | 0 | /
O=c1[nH]c(C2CCCN(S(=O)(=O)c3ccccc3)C2)nc2c1nnn2Cc1ccccc1 (centres undefined) | 5.3* | 2 | 32
O=C(O)c1ccc(-c2cccc(Cl)c2)o1 | / | / | -6
CCOC(=O)c1ccc(N2C(=O)c3n[nH]c(C)c3C2c2ccc(OC)cc2)cc1 (centres undefined) | 0 | 0 | 12
O=C(Nc1nc(COc2ccccc2)cs1)c1ccccc1F | 5.3* | -2 | /
CC1=C(C(=O)Nc2ccccc2)C(c2ccccc2)N2C(=O)CSC2=N1 (centres undefined) | -1 | 0 | -1
SMILES | MRP1 act | Phagocytosis inh | MRP resist rev
c1ccc2c(c1)CCN(c1nc(CN3CCOCC3)nc3sc4c(c13)CCCC4)C2 | -3 | -5 | /
COc1ccc(CN=C2NC(=O)CC(C(=O)Nc3ccccc3C)S2)cc1 (centres undefined) | 6.0* | -3 | /
CCN(CC)S(=O)(=O)c1ccc(Cl)c(C(=O)Nc2nncs2)c1 | 2 | -2 | -4
O=C(Nc1nncs1)C1COc2ccccc2O1 (centres undefined) | -2 | -2 | 16
COc1ccc(/C=N/NC(=O)OC(C)(C)C)cc1OC | 0 | -7 | /
Nc1c(C(=O)Nc2ccccc2)sc2nc(-c3ccco3)ccc12 | -4 | -1 | -17
Cc1ccc(C(O)(C(=O)NNc2ccc3ccccc3n2)c2ccc(C)cc2)cc1 | 3 | -13 | /
Cc1nc2c(ccc3nc(NC(=O)Cc4cccc5ccccc45)sc32)s1 | -3 | / | /
COc1cccc(Cn2nnc(C(=O)NCc3ccc(F)cc3)c2N)c1 | 4.8* | 0 | 7
O=C(O)c1ccc2c(=O)n3c(nc2c1)/C(=C/c1cccc(Cl)c1Cl)CCCC3 | -1 | -13 | /
O=C1N=C(c2ccccc2)S/C1=C\c1cccs1 | 6.7* | -1 | -12
CCOc1cc(/C=N/NC(=O)c2cccnc2)ccc1OCC(=O)N1CCOCC1 | -1 | -7 | /
CCN1CCN(c2ccc(NC(=O)c3ccc4c(c3)[nH]c(=O)n4Cc3ccc(OC)cc3)cc2)CC1 | -4 | -6 | /
Cc1c(Br)c([N+](=O)[O-])nn1CC(=O)Nc1c(C)n(C)n(-c2ccccc2)c1=O | -2 | -7 | /
C/C(=N\NC(=O)c1ccccc1C)c1cccc([N+](=O)[O-])c1 | 0 | 0 | /
COc1ccccc1OCc1csc(NC(=O)c2ccco2)n1 | 1 | 1 | -1
